Some test systems named below: NCI-H23 lung; NCI-H226 lung; NCI-H322M lung; HOP-62 NSCLC; NCI-H460 lung; NCI-H522 lung; A549/ATCC NSCLC; 786-0 renal; COLO 205 colon; DU-145 prostate; K-562 leukemia; MALME-3M melanoma; MDA-MB-231 breast; RXF 393 renal; SF-268 CNS; SF-295 CNS; SF-539 CNS; UACC-257 melanoma; M14 melanoma.
What all share (experiment): NCI-60 one-dose screen, 48 h (100 = growth as untreated, 0 = no growth, -100 = all killed)
Holding throughout (conditions): 10 µM unless noted

Each structure is given as a SMILES string. Compounds without any hit were thinned out: in the full panel of roughly 83,000, 20% have a hit.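 Growth was measured after 48 h exposure to one concentration of compound in 96-well plates. Values under 10 count as active.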 Values without a mark were called inactive. Active and inactive are the calls of the source.

Regarding `CC(C)(C)c1ccc(-c2nnc(-c3nc4ccccc4nc3Cl)o2)cc1`, the growth was 90.9% in the assay with NCI-H23 lung; 86.5% in the assay on NCI-H226 lung; 92.9% with NCI-H322M lung; 11.1% in the assay on HOP-62 NSCLC; 88.1% in the assay on NCI-H460 lung; 99.1% in the assay on NCI-H522 lung. For the same compound, the growth was 102% in the assay with A549/ATCC NSCLC; 105% in the assay on 786-0 renal; 104% in the assay with COLO 205 colon; 86.2% in the assay on DU-145 prostate; 65.9% in the assay with K-562 leukemia; 101% in the assay with MALME-3M melanoma. In addition, the growth with MDA-MB-231 breast was 90.5%; with RXF 393 renal, 88.4%; in the assay with SF-268 CNS it was 42%; with SF-295 CNS, 103%; in the assay on SF-539 CNS, 93.8%; in the assay with UACC-257 melanoma, 61.9%. Besides, the growth in the assay with M14 melanoma is 93.1%.
In the case of `N#C/C(=C\c1ccc(-c2ccc(Cl)cc2Cl)o1)c1ccc(F)cc1`, the growth in the assay on NCI-H23 lung was 87.7%; in the assay on NCI-H226 lung it was 5.86% (active); with NCI-H322M lung, 93.4%; in the assay on HOP-62 NSCLC, 82.2%; with NCI-H460 lung, 90.7%; in the assay on NCI-H522 lung, 88.1%. In addition, the growth in the assay with A549/ATCC NSCLC is 100%; with 786-0 renal it was 94%; in the assay on COLO 205 colon it was 100%; with DU-145 prostate it was 102%; with K-562 leukemia it was 92.5%; with MALME-3M melanoma, 98.7%. In addition, the growth in the assay with MDA-MB-231 breast was 83.4%; with RXF 393 renal, 67.5%; in the assay with SF-268 CNS it was 92.3%; in the assay with SF-295 CNS, 99.8%; in the assay on SF-539 CNS it was 89.9%; in the assay on UACC-257 melanoma it was 104%. For the same compound, the growth in the assay on M14 melanoma is 95.3%.
As for `CC1=N[C@@H]2CN(C(=O)OC(C)(C)C)C[C@@H]2n2c1cc1ccccc1c2=O`, the growth with NCI-H23 lung was 93.7%; in the assay with NCI-H226 lung, 99.5%; in the assay on NCI-H322M lung, 98.6%; in the assay with HOP-62 NSCLC, 97.9%; in the assay with NCI-H460 lung, 109%; with NCI-H522 lung, 98.6%. The growth with A549/ATCC NSCLC is 103%; in the assay with 786-0 renal, 102%; with COLO 205 colon, 107%; in the assay on DU-145 prostate, 111%; in the assay on K-562 leukemia, 97.8%; in the assay with MALME-3M melanoma it was 107%. Further, the growth in the assay with MDA-MB-231 breast was 96.1%; in the assay with RXF 393 renal it was 110%; with SF-268 CNS it was 99.5%; in the assay on SF-295 CNS, 108%; in the assay on SF-539 CNS it was 99.3%; in the assay on UACC-257 melanoma, 108%. Moreover, the growth in the assay with M14 melanoma is 97.7%.
In the case of `CC[C@H](CO)Nc1ccc2ncc(C#Cc3cncc(C(=O)Nc4ccc(CN5CCN(C)CC5)c(C(F)(F)F)c4)c3)n2n1`, the growth is -80.8% (active) with NCI-H23 lung; -25.7% (active) with NCI-H226 lung; -16.6% (active) with NCI-H322M lung; -45% (active) in the assay on HOP-62 NSCLC; -93% (active) in the assay on NCI-H460 lung; -75.8% (active) in the assay with NCI-H522 lung. The growth was -0.341% (active) in the assay on A549/ATCC NSCLC; -97.2% (active) with 786-0 renal; -92.5% (active) in the assay on COLO 205 colon; -94.3% (active) with DU-145 prostate; 0.0289% (active) in the assay on K-562 leukemia; -81.5% (active) with MALME-3M melanoma. Moreover, the growth in the assay with MDA-MB-231 breast was -60.6% (active); in the assay with RXF 393 renal, -95.7% (active); in the assay with SF-268 CNS, -60.5% (active); with SF-295 CNS it was -82.1% (active); in the assay on SF-539 CNS, -91.5% (active); in the assay with UACC-257 melanoma it was -85.9% (active). For the same compound, in the assay on M14 melanoma, the growth was -95.5% (active).
As to `Fc1ccc(-c2cc3nc(C(Cl)Cl)nc(-c4ccco4)n3n2)cc1`, the growth was 37.3% in the assay with NCI-H23 lung; 93.2% with NCI-H226 lung; -22.3% (active) with NCI-H322M lung; -18.8% (active) in the assay on HOP-62 NSCLC; -17.3% (active) in the assay on NCI-H460 lung; 89.9% in the assay with NCI-H522 lung. In addition, the growth in the assay with A549/ATCC NSCLC was -20.1% (active); in the assay on 786-0 renal, 33.2%; with COLO 205 colon it was -45.4% (active); in the assay with DU-145 prostate, -48.2% (active); in the assay on K-562 leukemia, 33.4%; in the assay with MALME-3M melanoma it was 93.3%. The growth was -26.2% (active) with MDA-MB-231 breast; -65.6% (active) in the assay with RXF 393 renal; 3.07% (active) with SF-268 CNS; -9.65% (active) in the assay with SF-295 CNS; -43.4% (active) with SF-539 CNS; 30.8% in the assay on UACC-257 melanoma.
`CNC(=O)c1cc(Oc2ccc3nc(NC(=O)c4ccc(N5CCOCC5)c(C(F)(F)F)c4)sc3c2)ccn1`: the growth in the assay on NCI-H23 lung was 78.9%; with NCI-H226 lung, 91.5%; in the assay with NCI-H322M lung it was 91.7%; with HOP-62 NSCLC it was 90.5%; in the assay with NCI-H460 lung it was 68.8%; in the assay on NCI-H522 lung, 77.9%. Further, the growth in the assay on A549/ATCC NSCLC is 80.5%; with 786-0 renal it was 47.1%; in the assay on COLO 205 colon, 102%; in the assay on DU-145 prostate, 98.2%; in the assay on K-562 leukemia, 71.9%; with MALME-3M melanoma, 94.2%. Besides, the growth is 84.9% in the assay on MDA-MB-231 breast; -31.3% (active) with RXF 393 renal; 92.8% in the assay with SF-268 CNS; 26.5% with SF-295 CNS; 68.3% in the assay on SF-539 CNS; 96.2% in the assay on UACC-257 melanoma. Further, in the assay with M14 melanoma, the growth was 85.9%.
On to `CCOc1cccc(-c2nc3sccn3c2-c2ccnc(S(C)(=O)=O)n2)c1`, for which the growth with NCI-H23 lung was 99.1%; in the assay with NCI-H226 lung, 94%; in the assay with NCI-H322M lung it was 93.1%; in the assay with HOP-62 NSCLC, 100%; in the assay on NCI-H460 lung, 76.8%; in the assay on NCI-H522 lung, 98.9%. For the same compound, the growth in the assay on A549/ATCC NSCLC was 102%; in the assay on 786-0 renal it was 103%; in the assay with COLO 205 colon, 99.9%; with DU-145 prostate it was 0.125% (active); in the assay with K-562 leukemia, 55.4%; with MALME-3M melanoma it was 98.8%. In addition, the growth in the assay with MDA-MB-231 breast is 101%; in the assay on RXF 393 renal it was 98.3%; with SF-268 CNS, 99.7%; with SF-295 CNS it was 104%; in the assay with SF-539 CNS it was 94.4%; in the assay on UACC-257 melanoma, 91.1%. Moreover, the growth in the assay on M14 melanoma is 94.4%.
Take `O=C(CSc1nnc(-c2ccc(Cl)cc2)n1-c1ccccc1)Nc1cccc(Cl)c1`: the growth in the assay on NCI-H23 lung is 49.5%; with NCI-H226 lung it was 46.3%; with NCI-H322M lung it was 55.5%; with HOP-62 NSCLC, 104%; with NCI-H460 lung it was 47.9%; in the assay on NCI-H522 lung, 69.8%. Further, the growth is 25.7% in the assay on A549/ATCC NSCLC; 28.1% in the assay with 786-0 renal; 82.1% with COLO 205 colon; 64.6% in the assay on DU-145 prostate; 61.9% in the assay with K-562 leukemia; 75.9% in the assay with MALME-3M melanoma. Also, the growth is 36.3% in the assay with MDA-MB-231 breast; 70.8% in the assay on RXF 393 renal; 76.1% in the assay with SF-268 CNS; 27.2% in the assay on SF-295 CNS; 50.9% with SF-539 CNS; 90.4% in the assay with UACC-257 melanoma.

The values are drawn from PubChem BioAssay (NCI).
